Data as given in PubChem BioAssay AID1508624 (National Center for Advancing Translational Sciences (NCATS), 2021).
Out of some 48,000 compounds screened, about 120 (0.25%) were called active. Another 4% or so got no clear call; they are omitted. Calls follow the shape of the dose curve; as a rule, active = well fitted activation curve with a large enough effect; inconclusive = small, poorly fitted or top-dose-only effect, or another doubt; inactive = no such curve, though single readings can be large or run the other way. The entries come from a sample that favours actives as a whole.

Test: Primary qHTS for Identification of Small Molecule Activators of Huntingtin-Antisense Promoter Activity; also: nearly all actives have a fitted effect of over 55% in size
Settings: HEK293 HTT-AS promoter firefly luciferase reporter, 24 h; series mostly up to 57.5 µM; activity change, positive = activation: at the top concentration
Source text: Assay Provider: Russell L. Margolis M.D.
Department Neurology, Johns Hopkins University School of Medicine, Baltimore, MD
Huntington's Disease (HD) is a neurodegenerative disorder caused by a CAG repeat expansion in exon 1 of huntingtin (HTT). While there are currently no disease-modifying treatments for HD, recent efforts have focused on development of nucleotide-based therapeutics to lower HTT expression. As an alternative to siRNA or oligonucleotide methods, we hypothesized that suppression of HTT expression might be accomplished by small molecules that either (1) directly decrease HTT expression by suppressing HTT promoter activity or (2) indirectly decrease HTT expression by increasing the promoter activity of HTT-AS, the gene antisense to HTT that appears to inhibit expression of HTT.
We developed and employed a high throughput screen for modifiers of HTT and HTT-AS promoter activity using luminescent reporter HEK293 cells; of the 52,041 compounds tested, we identified 898 replicable hits. We used a rigorous stepwise approach to assess compound toxicity and the capacity of the compounds to specifically lower huntingtin protein in 5 different cell lines, including HEK293 cells, HD lymphoblastoid cells, mouse primary neurons, HD iPSCs differentiated into cortical-like neurons, and HD hESCs. We found no compounds which were able to lower huntingtin without lowering cell viability in all assays, though the potential efficacy of a few compounds at non-toxic doses could not be excluded.
SEQUENCE No. (1, 2, 3, etc.); […] (e.g., Cells, Incubation, Reagent, etc.); VALUE and DESCRIPTION.
1; Reagent; 4 uL; 2,500 Hek293 luciferase reporter cells per wells
3; Compound; 23 nL; Control inhibitor / compound library
5; Reagent; 2.5 uL; Firefly Luc reagent; Dual-Glo Luciferase Reporter Assay System (Promega)
6; Time; 10 min; room temperature incubation
7; Detection; Luminescence; FLuc
NOTES (numbers refer to sequence above)
1; High-throughput screening, measuring luminescence from a Hek293 luciferase reporter, was performed in 1,536 well white-walled tissue-culture treated plates. 2,500 cells were plated in 4 µL of Opti-MEM per well using a Multidrop Combi Reagent Dispenser (ThermoFisher).
2; Assay plates were cultured for 24 hours.
3; Control inhibitor (PTC124; final concentration of 50 uM) and compound library (at final concentrations of 460 nM - 57.5 uM) were added to the assay plate using the Kalypsis Pintool Robotic System equipped with 1536 pinheads.
4; Cells were then incubated for 24 hours at 37 degrees C prior to luminescence measurements.
5; In all cases, luminescence was measured using the Dual-Glo Luciferase Reporter Assay System (Promega) following the manufacturer's instructions.
6; Room temperature incubation.
7; Luminescence signal was obtained using the PerkinElmer ViewLux plate reader. Results were normalized to vehicle control (0% activity) and zero RLU (-100% activity).
Potency is read from the fitted curve at half-maximal effect.

Activity change, positive = activation, inactive:
Cc1cc(Br)ccc1NC(=O)Cn1cnc2sc(C)c(S(=O)(=O)N3CCN(C)CC3)c2c1=O 15%
Cc1nc(SCC(=O)Nc2ccc(C(=O)O)cc2)n[nH]1 -6.31%
O=C(CSc1nc2c(c(=O)[nH]1)CN(Cc1ccc3c(c1)OCO3)CC2)Nc1cc(F)ccc1F -5.4%
Cc1cc(C)cc(OCC(=O)Nc2c(C(=O)c3ccccc3)oc3ccccc23)c1 -4.18%
COc1ccc(C)cc1-n1c(-c2ccc(C)cc2)cc2c1CC(C)(C)CC2=O 2.19%
CC[C@]12C=CCN3CC[C@@]4(c5cc([C@@]6(C(=O)OC)C[C@H]7C[C@@H](C(C)(F)F)CN(Cc8c6[nH]c6ccccc86)C7)c(OC)cc5N(C)[C@H]4[C@@](O)(C(=O)OC)[C@H]1OC(C)=O)[C@@H]32 -39.3%
Cc1ccc(CNC(=O)Cn2c(=O)ccc3cc(S(=O)(=O)N4CCCC4)ccc32)cc1 -19.3%
COc1ccc(-c2nc3ccc(C(=O)NCc4ccc(C)cc4)cc3nc2-c2ccc(OC)cc2)cc1 -8.79%
CCn1cc(C(=O)N2CCN(c3cc(C)ccc3C)CC2)c(=O)c2cc(S(=O)(=O)N(C)C3CCCCC3)ccc21 -10.6%
CC(Nc1ccc(-c2nc(-c3ccco3)no2)cc1[N+](=O)[O-])c1ccccc1 (configuration not stated) 18%
O=C(CN1C(=O)COc2ccc(S(=O)(=O)N3CCOCC3)cc21)N1CCN(c2cccc(Cl)c2)CC1 -14.6%
COc1ccc(Cn2c(C(=O)O)c(CNCc3cccc(OC)c3)c3ccc(C)cc32)cc1 -54.6%
O=C(Nc1nc2ccc(F)cc2s1)c1nc(SCc2ccccc2F)ncc1Cl 0%
CCOC(=O)c1oc2ccc(S(=O)(=O)n3nc(-c4ccccc4OC)cc3N)cc2c1C -34%
COc1cccc(C(c2c(O)cc(C)n(Cc3ccco3)c2=O)N2CCN(c3ccccc3)CC2)c1 (configuration not stated) -0.441%
COc1ccc(-c2onc(C)c2C)cc1S(=O)(=O)NCCc1ccccc1 -33.1%
CCCC(=O)N1CCN(c2nc3c(OC)ccc(C)c3s2)CC1 -10.6%
O=C(c1ccc(Br)cc1)N(Cc1cccs1)c1ccc(F)cc1 -26.9%
COc1cc(C(=O)Nc2ccc(OCc3cc(=O)n4ccc(C)cc4n3)cc2)cc(OC)c1OC -0.483%
CCCC(=O)Nc1cc(C(=O)NCc2ccc(OC)cc2)ccc1S(=O)(=O)c1ccc(Cl)cc1 1.22%
Cc1ccc(C)c(Cn2c(C(=O)O)c(CNCc3cccs3)c3ccccc32)c1 -29.9%
CCOc1cc(C=C2C(=O)N(c3ccccc3)N=C2C)cc(Cl)c1OCC(=O)OC -27.3%
COC(=O)c1cc(NC(=O)CCS(=O)(=O)c2cc(Br)cc3c2N(C(=O)C2CC2)CC3)cc(C(=O)OC)c1 -9.29%
COc1ccc(CNS(=O)(=O)c2cc3c4c(c2)CCN4C(=O)CC3)cc1 -21.3%
COc1cccc(-n2ccn(CC(=O)NCc3ccc(C)cc3)c(=O)c2=O)c1 -4.99%
COC(=O)c1cc(Cl)c(NC(C)=O)cc1OC 3.75%
NCC[C@H](O)C(=O)N[C@@H]1C[C@H](N)[C@@H](O[C@H]2O[C@H](CN)[C@@H](O)[C@H](O)[C@@H]2O)[C@H](O)[C@@H]1O[C@H]1O[C@H](CO)[C@@H](O)[C@H](N)[C@@H]1O -2.89% [at 0.74 µM, percent change from vehicle, -100% = no light]
Cc1ccc(NC(=O)CSc2nc3c([nH]c4ccccc43)c(=O)n2-c2ccccc2)cc1Cl -32.6%
Cc1ccc(C)c(OCC(=O)Nc2sc3c(c2C#N)CCCC3)c1C -6.79% [at 11.5 µM, percent change from vehicle, -100% = no light]
Oc1ccccc1-c1nc2ccc(Cl)cn2c1Nc1ccc2c(c1)OCCO2 -11.4%
Cc1ccccc1CNC(=O)CSc1nnc(C)c2c(C)n(-c3ccccc3)nc12 -26.1%
COc1ccc(Cn2ccnc2SCC(=O)NCc2ccco2)cc1 1.47%
Cc1ccc(CNS(=O)(=O)c2ccc(-c3cc(C(F)(F)F)on3)s2)cc1 -6.66%
CCn1c(C)c(C)c2cc(C(=O)N3CCN(c4cccc(C)c4C)CC3)ccc21 -13.7%
CCOC(=O)c1c(C)[nH]c(C)c1S(=O)(=O)N1CCCC(C(=O)NCc2ccccc2Cl)C1 (configuration not stated) -16.6%
CCCOc1ccc(-c2cccc(NS(=O)(=O)c3ccccc3)c2)nn1 -27.3%
COc1ccc(-n2c(=O)c3ccccc3n(Cc3ccccc3Cl)c2=O)cc1 -22.4%
COc1cccc(-n2cc(C(=O)NCc3cccc(Cl)c3)c3ccccc3c2=O)c1 -25.7%
COc1ccc(CNC(=O)Cn2nnc(-c3ccc(S(C)(=O)=O)cc3)n2)cc1 -10.6%
Cc1cc2c(cc1S(=O)(=O)CCC(=O)Nc1ccc(OC(F)(F)F)cc1)OCC(=O)N2 -17.4%
CCCOC(=O)c1c(NC(=O)c2cc3nc(-c4ccc(OC)cc4)cc(C(F)(F)F)n3n2)sc2c1CCCC2 -19.6%
COc1ccc(NC(=O)COCc2cc(-c3ccco3)on2)cc1 7.49%
CC(=O)c1ccc(NC(=O)c2nc(-c3ccc(C)cc3)n3c2CCCCC3)cc1 -31.3%
O=C(CN1CCSc2ccccc21)N1CCN(c2ccccc2)CC1 -22.4%
COc1ccc(CC(=O)N2CC(=O)Nc3ccc(Br)cc3C2c2ccc(F)cc2)cc1OC (configuration not stated) -15.1%
O=C(c1ccc(C(F)(F)F)cc1)N1CCC(c2nc(-c3ccc(S(=O)(=O)N4CCCC4)cc3)no2)CC1 -29.4%
CC(=O)c1ccc(NC(=O)c2nc3nc(C)cc(C(F)F)n3n2)cc1 -1.75%
C=Cc1c(C)c2cc3nc(cc4[nH]c(cc5nc(cc1[nH]2)C(C)=C5CCC(=O)O)c(CCC(=O)OC)c4C)[C@@]1(C)C3=CC=C(C(=O)OC)[C@H]1C(=O)OC -35.4%
COc1ccc(CCNC(=O)c2ccc(CSCc3ccc(C)cc3)o2)cc1OC -31.8%
Cc1ccc(S(=O)(=O)N(Cc2nc(-c3ccc(Cl)cc3)no2)C2CCCCC2)cc1 -26.2%
O=C(NCc1ccc(Cl)cc1)c1ccc2c(c1)nnn2C1CCCC1 -2.28%
Cc1ccc(CN2C(=O)SC(Nc3ccccc3)C2=O)cc1 (configuration not stated) -13.4%
COc1ccc(CNC(=O)Cn2nnc(-c3ccccc3F)n2)cc1 -9.07%
CCOc1ccc(/C=C(\C#N)c2nc3ccccc3c(=O)[nH]2)cc1OC -7.49%
COc1ccc(-c2nc3sc(CCNC(=O)C(C)(C)C)c(C)n3n2)cc1 -11.6%
Cc1cccc(C(=O)N2CCc3cc(CNC(=O)Cc4ccc(F)cc4)ccc32)c1 -43.4%
Cc1cc(C)c(NC(=O)Cn2c(SCC(=O)NCc3ccccc3)nc3ccccc32)c(C)c1 -19.4%
COC(=O)c1cccc(Cn2nnc3sc4c(c3c2=O)CCC(C(C)(C)C)C4)c1 (configuration not stated) -49.6%
CCOc1ccc(NC(=O)c2c(NCc3cccc(OC)c3OC)sc3c2CCC3)cc1 -5.92%
CCn1c(=O)c(=O)n(CC)c2cc(N3CCCCC3)c(NC(=O)c3ccc(Cl)cc3)cc21 -4.94%
CCOC(=O)c1cccc(NS(=O)(=O)c2cn(C)c(C)n2)c1 -13.7%
Cc1ccc(-c2noc(-c3nnn(-c4cccc(C(F)(F)F)c4)c3N)n2)cc1 -1.74%
CCOC(=O)c1c(NC(=O)Cc2coc3ccc(CC)cc23)sc2c1CCC2 -19.1%
Cc1ccc(C)c(N2C(=O)N(Cc3c(F)cccc3Cl)c3ccccc3S2(=O)=O)c1 -7.55%
COc1ccc(Cn2c(=O)c3oc4ccccc4c3n(CC(=O)Nc3ccc(F)cc3F)c2=O)cc1 2.09%
CCC(=O)N1c2ccccc2CC1C(=O)N1CCN(c2ccccc2F)CC1 (configuration not stated) -5.95%
Cc1cccc(NC(=O)CSc2nc3c(oc4ccccc43)c(=O)n2-c2ccc(F)cc2)c1 -21.1%
Cc1ccccc1Cn1nc(C)c(NC(=O)c2cc(-c3ccc(F)cc3)on2)c1C -10.1%
COc1ccc2c(c1)c(N1CCCC1=O)c(C(=O)Nc1ccccc1C(F)(F)F)n2C -2.97%
O=C(Nc1ccc(C(=O)OCc2cc(=O)n3nc(C4CC4)sc3n2)cc1)c1ccc(F)cc1 10.7%
COc1cc2ccccc2cc1C(=O)Nc1cccc(-c2nc3ccccc3o2)c1 4.7% [at 11.5 µM, percent change from vehicle, -100% = no light]
Cc1ccc(C)c(N2CCN(c3ccc4cc(S(=O)(=O)N5CCC(C)CC5)ccc4n3)CC2)c1 -4.49%
COc1ccc2[nH]c3c(c2c1)CCN(C(=O)CCC1CCCC1)C3c1ccc(F)cc1 (configuration not stated) -32.3%
Cc1ccc(S(=O)(=O)N2CCCc3cc(NS(=O)(=O)c4cc(C)ccc4C)ccc32)cc1 -26.5%
COc1ccccc1N1CCN(C2C(=O)c3ccccc3N2C(C)=O)CC1 (configuration not stated) -15.5%
O=C(NC1CCCCC1)c1ccc(Cn2c(SCc3ccccc3)nc3cccnc32)cc1 -5.82%
COc1ccc(-n2c(=O)c3sc4ccccc4c3n(CC(=O)Nc3cccc(C)c3)c2=O)cc1 2.07%
COc1cc2[nH]c(=O)n(Cc3ccc(C(=O)NCc4ccc(C)cc4)cc3)c(=O)c2cc1OC -17%
CCOc1ccc(NC(=O)c2c(NC(=O)Cc3ccccc3)sc3c2CCC(C)C3)cc1 (configuration not stated) -28.3%
O=C(NCc1ccccc1)C(=O)NCC(c1ccco1)S(=O)(=O)c1ccc(Cl)cc1 (configuration not stated) -27.8%
Cc1ccc(Cl)cc1N1CCN(C(=O)c2cn(C)c3ccc(S(=O)(=O)N(C)C4CCCCC4)cc3c2=O)CC1 0.244%
CC1CCCCN1S(=O)(=O)c1ccc(F)c(C(=O)Nc2ccccc2C(F)(F)F)c1 (configuration not stated) 2.75%
CCCN(C(=O)Cn1cc(S(=O)(=O)N2CCN(c3ccccc3F)CC2)c2ccccc2c1=O)c1cccc(C)c1 -11.8%
COc1cccc(C(=O)Nc2ccc3oc(-c4ccc5ccccc5c4)nc3c2)c1 17.6%
CCCNC(=O)C1CCN(c2nc3ccc(C)cc3[nH]2)CC1 22.1%

Potency, active:
Cc1ccc2nc(CNC(=O)c3ccccc3)[nH]c2c1 4470 nM
CCOc1ccc(-c2cc3c(=O)n(CC(=O)NCc4ccc(OC)cc4)ccn3n2)cc1 447 nM
